Screening results (PubChem BioAssay)
This excerpt belongs to a sample that is enriched for hits.
FECH inh: blocks human mitochondrial ferrochelatase activity | 20,000 tested, 3.3% active | purified FECH, Ni-mesoporphyrin absorbance 550 nm | calls only at 10 µM (by protocol);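 active = enzyme reaction rate more than 3 SD below the solvent-only control wells on the same plate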;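 also: lower slope than DMSO wells means FECH inhibition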
Target sequence (P22830 whole entry, looked up): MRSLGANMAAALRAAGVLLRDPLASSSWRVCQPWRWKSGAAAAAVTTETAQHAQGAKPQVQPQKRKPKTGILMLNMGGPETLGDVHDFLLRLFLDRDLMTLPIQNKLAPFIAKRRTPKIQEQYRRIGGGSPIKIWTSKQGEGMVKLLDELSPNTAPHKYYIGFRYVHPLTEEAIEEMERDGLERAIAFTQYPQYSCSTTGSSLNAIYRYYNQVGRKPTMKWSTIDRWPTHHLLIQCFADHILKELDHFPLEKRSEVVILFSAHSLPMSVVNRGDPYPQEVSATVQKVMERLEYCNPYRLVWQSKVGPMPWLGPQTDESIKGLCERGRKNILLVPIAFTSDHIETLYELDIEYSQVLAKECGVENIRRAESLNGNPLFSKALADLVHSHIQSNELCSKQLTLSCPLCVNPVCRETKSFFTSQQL
* hit, by the source's call; i = inactive; + = active, no number.

SMILES | FECH inh
CCCc1cc(C(=O)N2C[C@@H](N)C[C@H]2C(=O)NC(C)C)ccn1 | i
Cc1cc(C)n(CCC(=O)N(C)CCc2noc(C(C)C)n2)c(=O)n1 | +
CCC(C(=O)NCc1ccc2[nH]c(C)c(C)c2c1)N1Cc2ccccc2C1=O (stereo not drawn) | i
O=C(O)CCCC(=O)Nc1nc2n(n1)C(c1ccc(Cl)cc1)C=C(c1ccc(Cl)cc1)N2 (stereo not drawn) | i
Cc1ccccc1Nc1nc(NCc2ccccc2)nc2c1cnn2-c1ccccc1 | i
CCc1c(C)nc2ncnn2c1Sc1ccc(NC(=O)Nc2cc(OC)ccc2OC)cc1 | i
COc1ccc(OC)c(Nc2nc(NCc3ccccc3Cl)nc3c2cnn3-c2ccccc2)c1 | +
COC(=O)CN1CCN(c2nccc(CCC(F)(F)F)n2)C(C)C1=O (stereo not drawn) | i
COc1ccc(CNc2nc3nc(CNc4ccc(OC)cc4)cc(=O)n3[nH]2)cc1 | i
CCc1cc(Sc2ccccc2NC(=O)c2ccccc2OC)n2nc(C)nc2n1 | i
COc1ccccc1CNc1nc2nc(CNc3ccccc3OC)cc(=O)n2[nH]1 | i
COc1ccc(CN(Cc2cccc(C)c2)C(=O)CNC(C)=O)cc1 | i
CCc1ccc(NS(=O)(=O)c2ccc3c(c2)C(=O)NC3)cc1 | i
Cc1c(C(=O)N(C)C(C)c2cccnc2)nnn1Cc1ccccc1 (stereo not drawn) | i
COc1ccc(CNS(=O)(=O)c2ccc(C(=O)N(C)C)s2)cc1 | i
CCn1ncc(C(=O)NCCc2nccc(-c3ccccc3)n2)c1C | i
CCc1ccc(NS(=O)(=O)c2ccc(C(=O)N(C)C)s2)cc1 | i
O=C(CCN1CCN(CCc2ccncc2)CC1)Nc1nccs1 | i
Cc1ccc(NC(=O)CSc2cc(Oc3cc(C)cc(C)c3)ncn2)cc1 | +
COc1ccc(CNc2nc3nc(CN4CCN(c5ccccc5)CC4)cc(=O)n3[nH]2)cc1 | i
CCCc1cc(Sc2ccccc2N)n2ncnc2n1 | i
Cc1cccc(N(Cc2nc3nc(C)cc(C)n3n2)C(=O)C(C)(C)C)c1 | i
Cc1nc(NC(=O)NCCC2CCCCCC2)nn1C | i
CC(C)Cc1ncc2c(n1)CN(C(=O)c1ccccc1-n1cccn1)C2 | i
CCc1nc2nc(C)c(NC(=O)Nc3ccc4c(c3)OCCO4)c(=O)n2[nH]1 | i
SMILES | FECH inh
O=C(NCCCN1CCN(c2ccc(F)cc2)CC1)C1CCCN1c1nnc(N2CCCC2=O)s1 (stereo not drawn) | +
COc1cc(CC(=O)N2C[C@@H]3[C@@H]4CC[C@@H](C4)[C@@H]3C2)cc(OC)c1OC | i
Cc1cc(N(C)C)nc(Nc2ccc(NC(=O)c3ccc(I)cc3)cc2)n1 | i
CCn1ncc(Cl)c1C(=O)N1Cc2cnc(-c3ccccc3)nc2C1 | i
COCCN1CCCC(O)(CN2CCC(O)(Cn3ccnc3)CC2)C1=O (stereo not drawn) | i
O=C1CC(c2cc3ccc(F)cc3[nH]c2=O)c2cc3cn[nH]c3cc2N1 (stereo not drawn) | i
C=C1C(C)(C)[C@H]2CC[C@]1(C(=O)N1CCCn3nc(C(=O)OC)cc3C1)C2 | i
COc1cc(OC)cc(C(=O)Nc2ccccc2Sc2c(C)c(C)nc3ncnn23)c1 | +
COc1cccc(NC(=O)CN2CCN(Cc3ccc(C)cc3)S2(=O)=O)c1 | +
CN(Cc1sc2ccccc2c1Cl)C(=O)CC1NC(=O)NC1=O (stereo not drawn) | i
CCc1nc(C)sc1CNC(=O)C1CC(C(C)C)=NO1 (stereo not drawn) | i
O=S(=O)(NCCc1csc(-c2ccncc2)n1)NCc1ccccc1 | +
O=C(Nc1cc(F)ccc1F)N1CCN(Cc2nc3cccnc3n2-c2cccc(F)c2)CC1 | i
CC(=O)Nc1ccccc1SCC(=O)N1CCn2cccc2C1C (stereo not drawn) | +
COc1ccccc1-c1nc(CSc2nc(-c3ccccc3)cc(=O)[nH]2)c(C)o1 | i
O=C(CN1CCCN(Cc2cccc(F)c2)S1(=O)=O)Nc1ccc(F)c(Cl)c1 | i
CCc1c(C)nc2ncnn2c1Sc1ccc(NC(=O)c2cccc(OC)c2)cc1 | i
Cc1nc(C(C)N(C)Cc2ccc(-c3ccn[nH]3)o2)c(C)s1 (stereo not drawn) | i
CCc1nc(OCC(=O)NCc2ccccn2)c2c(-c3ccc(F)cc3)noc2n1 | i
CCOc1ccccc1NCc1nc2nc3c(c(=O)n2[nH]1)CCC3 | i
CCCNc1nc(Nc2ccc(OC)cc2)c2cnn(-c3ccccc3)c2n1 | +
O=C(CN1CCN(Cc2ccc(F)cc2)S1(=O)=O)Nc1cccc(F)c1 | i
Cc1ccc(C(=O)Nc2ccccc2SCc2cc(=O)n3c(ncn3C(C)C)n2)cc1F | i
O=C(CCc1ccccc1)Nc1cccc(NC(=O)c2cccc(=O)[nH]2)c1 | i
O=C(c1coc(COc2ccc(F)cc2Cl)n1)N1CCC1c1cccs1 (stereo not drawn) | i
SMILES | FECH inh
Cc1ccc(C2=CC(c3ccc(C)cc3)n3nc(NS(=O)(=O)c4ccccc4)nc3N2)cc1 (stereo not drawn) | +
COc1c(C)cnc(Cn2c(=O)c3cnc(C)nc3n(C)c2=O)c1C | i
COc1cccc(-c2cc(N3CCN(S(=O)(=O)c4ccc(F)cc4)CC3)ncn2)c1 | i
COCCn1c(CNS(=O)(=O)c2ccc(CC(C)C)cc2)nc2cccnc21 | +
CCN(CC)CCNc1nc(Nc2ccc(Cl)cc2)c2cnn(-c3ccccc3)c2n1 | i
CCOc1ccc(Nc2nc(NCCC(C)C)nc3c2cnn3-c2ccccc2)cc1 | i
CCCCN(C)C(=O)C1CCC(Cn2c(=O)c3sccc3n(CC(=O)NC(C)C)c2=O)CC1 (stereo not drawn) | i
CC1CCCCN1Cc1cc(=O)n2[nH]c(-c3ccc(C(C)(C)C)cc3)nc2n1 (stereo not drawn) | i
CCCCN(Cc1nc2nc(C)cc(C)n2n1)S(=O)(=O)c1ccccc1 | i
CCOc1ccc(N(Cc2nc3nc(C)cc(C)n3n2)C(=O)c2cccc(C)c2)cc1 | i
CCc1nc2nc(C)c(NC(=O)Nc3cccc(Cl)c3)c(=O)n2[nH]1 | i
CCc1cc(CN(C)C(CC)C(=O)Nc2ccccc2)on1 (stereo not drawn) | i
Cc1ccc(Cl)cc1NCc1cc(=O)n2[nH]c(NCc3ccc(F)cc3)nc2n1 | i
NS(=O)(=O)c1ccc(NS(=O)(=O)c2ccc(-c3nnc(C4CCCC4)o3)s2)cc1 | i
Cc1ccc(NC(=O)CN2CCCN(Cc3cccc(F)c3)S2(=O)=O)cc1 | i
CCc1nc(-c2cc(S(N)(=O)=O)ccc2OC)no1 | +
O=C(Nc1cccc(N2CCCS2(=O)=O)c1)c1ccc(Br)cc1 | i
NS(=O)(=O)c1ccc(CCNS(=O)(=O)c2ccc(N3C(=O)CCS3(=O)=O)cc2)cc1 | i
COc1ccc(Nc2nc(NCCO)nc3c2cnn3-c2ccccc2)cc1 | i
COc1cccc(-c2cc(N3CCN(C(=O)Nc4ccccc4)CC3)ncn2)c1 | i
CCn1c(C2CCN(C(=O)c3cc(C(C)C)[nH]n3)CC2)n[nH]c1=O | i
CCCC(=O)N(Cc1nc2nc(C)cc(C)n2n1)c1cccc(Cl)c1 | i
COc1cccc(-c2cc(N3CCN(S(=O)(=O)c4ccccc4)CC3)ncn2)c1 | +
FC(F)(F)CCc1ccnc(NCc2cc(-c3ccco3)on2)n1 | i
c1ccc(-c2ncn(CCc3cccs3)c2C2CCOC2)cc1 (stereo not drawn) | i
Cc1ccc(CN2CC(C(=O)N(C)Cc3noc(C)n3)CC2=O)cc1 (stereo not drawn) | i
Cc1ccc2[nH]c(CN(C)Cc3nc(-c4cccnc4)no3)nc2c1C | +
